Measured values: PubChem BioAssay AID1117267 (The Scripps Research Institute Molecular Screening Center, 2014)
Screen size: about 92,000 compounds; about 1,200 (1.3%) were called active.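 The calls were made as follows: active = activation above the mean of all tested compounds plus 3 SD (cut at about 9.5% in these data); inactive = the rest.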 The sample as a whole holds a higher share of actives than the screen did.

Assay: TTR transcription activators in neuroblastoma reporter cells, primary screen, cell-based, luminescence, SH-SY5Y, TTR promoter Gaussia luciferase (AID 1117267);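 also: cells exposed to compounds for one day before reading; 0% = median of all test compound wells on the plate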
Details: at 16.7 µM, hits give high values, 100% = recombinant luciferase protein wells

| SMILES | activation |
| --- | --- |
| Cc1cc(C(=O)CSc2nc(N)cc(=O)[nH]2)c(C)n1Cc1ccco1 | 0.58% (inactive) |
| COc1cc(C(=O)NNC(=O)CN2C(=O)NC3(CCCC3)C2=O)cc(OC)c1OC | -1.23% (inactive) |
| Cc1nc2nc(C)c(CCC(=O)N3CCN(c4ccccc4)CC3)c(C)n2n1 | 25.8% (active) |
| O=C(NNC(=O)c1ccc(-n2cncn2)c([N+](=O)[O-])c1)c1ccccc1 | -1.38% (inactive) |
| O=C(NCc1ccc(Cl)cc1)C1CCN(S(=O)(=O)c2cccs2)CC1 | -1.39% (inactive) |
| Cc1nc(Cl)cc(N/N=C/c2ccccc2)n1 | -2.14% (inactive) |
| COC(=O)C1CCN(C(=O)c2ccc3oc(Cc4ccc(Cl)cc4)nc3c2)CC1 | -1.37% (inactive) |
| COc1ccc(N(C)C(=O)C2CCN(S(=O)(=O)c3cccc4nsnc34)CC2)cc1 | -0.63% (inactive) |
| Cc1cc(C)c(C#N)c(SCc2ccccc2C(=O)O)n1 | 5.37% (inactive) |
| Cn1c(=O)c2cc(S(=O)(=O)NCCC(=O)Nc3ccc(F)cc3F)ccc2n(C)c1=O | 0.89% (inactive) |
| COc1ccc(-c2nn(-c3ccccc3)cc2/C=C\C(=O)N2CCOCC2)cc1[N+](=O)[O-] | -1.35% (inactive) |
| O=C(c1ccc(Cl)c(Cl)c1)N1CCCC1 | 4.23% (inactive) |
| Cc1ccc(CN2CCCOCCS2(=O)=O)cc1 | 11.7% (active) |
| COc1ccc(NC(=O)CCNC(=O)Cn2cnc3sc4c(c3c2=O)CCCC4)cc1OC | -1.59% (inactive) |
| O=C(O)C1OC(C(=O)O)C2C1C(F)(F)C2(F)F (configuration not stated) | 15.5% (active) |
| O=S(=O)(NCCc1ccccc1)c1ccccc1 | 0.09% (inactive) |
| O=C1CC(Sc2ncn[nH]2)C(=O)N1c1ccccc1 (configuration not stated) | -1.83% (inactive) |
| O=C(O/N=C(/c1ccccc1)c1ccncc1)c1ccccc1[N+](=O)[O-] | -1% (inactive) |
| CC(C)NC(=O)c1ccc(Sc2ccccc2)c([N+](=O)[O-])c1 | 14.4% (active) |
| O=C1CC(c2ccc3c(c2)OCO3)N=C2N(CC3CC3)C/C(=C/c3ccccc3)N12 (configuration not stated) | -0.26% (inactive) |
| Cc1c(C#N)c(NC(=O)c2ccccc2)n(Cc2ccccc2)c1C | 10.7% (active) |
| CCOc1ccc(CN2CCN(Cc3ccon3)CC2CCO)cc1 (configuration not stated) | 7.67% (inactive) |
| O=C(CN1C(=O)COc2ccccc21)Nc1ccc(F)cc1 | 2.98% (inactive) |

| SMILES | activation |
| --- | --- |
| O=C(CN1CCCCC1)Nc1ccccc1C(=O)NC1CC1 | 2.49% (inactive) |
| COc1cc(NC(=S)N2CCCC(C)C2)cc(OC)c1OC (configuration not stated) | 4.11% (inactive) |
| CCCCOCCCNC(=O)C[C@H]1C[C@@]2(C(=O)OC)C(=C[C@H](C(C)(C)C)O[C@@H]2C)N(CCc2ccc(OC)c(OC)c2)C1=O | 14.6% (active) |
| COc1cc(NS(=O)(=O)c2ccc(NC(=O)CN3C(=O)c4ccccc4C3=O)cc2)ncn1 | 0.85% (inactive) |
| COc1ccc(Cn2ccc3ccc(-c4ccc5ccn(Cc6ccccc6C)c5c4)cc32)cc1 | 2.53% (inactive) |
| Clc1ccc(Nc2ncnc3c2nnn3Cc2ccccc2)cc1 | -0.95% (inactive) |
| COc1ccc(CCNC(=O)COc2ccc3c(c2)OCO3)cc1 | -1.39% (inactive) |
| O=C(CSc1n[nH]c(-c2cccnc2)n1)Nc1ccc(Cl)cc1 | -0.75% (inactive) |
| CCC(O)C1CCN(Cc2cn(-c3ccc(OC)cc3)nc2-c2cccc(F)c2)CC1 (configuration not stated) | 2.63% (inactive) |
| CCC(C)[C@H]1COCCS(=O)(=O)N1Cc1ccc(C)cc1 (some centres not stated) | 1.12% (inactive) |
| COc1cccc(-c2cnc(C(O)c3ccccc3OC)[nH]2)c1 (configuration not stated) | 9.73% (active) |
| O=C1CC(N2CCN(c3ccc(F)cc3)CC2)C(=O)N1c1ccccc1 (configuration not stated) | 0.86% (inactive) |
| O=C(Nc1cc(Cl)cc(Cl)c1)OCCN1CCCC12CCC(c1ccccc1)CC2 (configuration not stated) | 1.93% (inactive) |
| CN(CCc1ccccc1)C(=O)c1cccc(NC(=O)Cc2cccc(NC(=O)C3CCCN(C(=O)CCc4ccccc4)C3)c2)c1 (configuration not stated) | -4.56% (inactive) |
| FC(F)(F)c1cc(-c2ccco2)nc(N2CCOCC2)n1 | 2.59% (inactive) |
| O=C1CN(C(=O)COC(=O)/C=C/c2ccc(F)cc2)c2ccccc2N1 | 0.24% (inactive) |
| COc1ccccc1N1CCN(c2nc(C)cc(=O)[nH]2)CC1 | -0.14% (inactive) |
| CSc1sc(C(=O)NNC(=O)c2ccc(Cl)cc2)c2c1C=CCC2 | -0.42% (inactive) |
| CCOC(=O)c1cc(-c2ccc(Cl)s2)nc2c1c(C)nn2C | 15.8% (active) |
| CC(C)(C)OC(=O)N/N=C/c1cn(-c2ccccc2)nc1-c1cccnc1 | -1.28% (inactive) |
| CCN(C(=O)COC(=O)c1ccccc1O)c1cccc2ccccc12 | -1.17% (inactive) |
| CC(=O)OCc1cc(=O)n(C)c(=O)n1C | 1.42% (inactive) |
| Cc1ccc2c(c1)N(CC(=O)N1CCCc3ccccc31)C(=O)C(C)O2 (configuration not stated) | -0.78% (inactive) |

| SMILES | activation |
| --- | --- |
| CN(C)CCNC(=O)Cc1ccc([N+](=O)[O-])cc1 | 0.61% (inactive) |
| COc1ccc(CCOC(=O)CNC(=O)c2ccc(Cl)cc2Cl)cc1 | -0.5% (inactive) |
| Cc1ccn(CC(=O)N2N=C(C(F)F)CC2(O)C(F)F)n1 (configuration not stated) | -1.11% (inactive) |
| O=C(NC(=O)c1ccccc1N1CCCCC1)Nc1ccc(Br)cc1 | 22.9% (active) |
| O=C(NC1CCCC1)C1c2ccccc2OCC(=O)N1CC(F)(F)F (configuration not stated) | -1.49% (inactive) |
| c1ccc(-c2c[nH]c(-c3ccccc3)c2)cc1 | -1.9% (inactive) |
| CCOC(=O)c1cc(C(=O)Nc2ccc(S(=O)(=O)Nc3ccc(OC)cc3)cc2)nn1C | -1.23% (inactive) |
| Cn1nc(-c2ccccc2)c2cc([N+](=O)[O-])ccc21 | 2.37% (inactive) |
| Cc1cccc(NC(=O)Nc2nnc(-c3ccccc3)o2)c1 | -2.14% (inactive) |
| CC1CCN(CCC(=O)Nc2ccccc2)CC1 | 0.42% (inactive) |
| Cc1ccsc1C(=O)OCC(=O)NCCc1ccccc1 | 2.82% (inactive) |
| O=C(CCc1n[nH]c(=O)[nH]c1=O)N/N=C/c1ccc(Br)o1 | 3.17% (inactive) |
| CC(=O)c1ccc2c(c1)OCCOCCOc1ccc(C(C)=O)cc1OCCOCCO2 | 1.09% (inactive) |
| Cc1c(NS(=O)(=O)c2ccc(NC3CCCC3)c([N+](=O)[O-])c2)c(=O)n(-c2ccccc2)n1C | 12.5% (active) |
| CCc1nn(CCCC(=O)Nc2ccc(C)c(C)c2)c(=O)c2cc3occc3n12 | -0.44% (inactive) |
| O=C(COC(=O)c1cc(S(=O)(=O)N2CCCCC2)ccc1Cl)NCc1ccco1 | 2.03% (inactive) |
| CC(=O)c1c(C)[nH]c(C(=O)COc2ccc3c(C)cc(=O)oc3c2)c1C | 11.5% (active) |
| CC(NC(=O)C(C)(C)C)C(c1cccs1)N1CCN(Cc2ccccc2)CC1 (configuration not stated) | -0.04% (inactive) |
| CCN(CC)S(=O)(=O)c1ccc(C(=O)N2CCN(C3=NS(=O)(=O)c4ccccc43)CC2)cc1 | -0.96% (inactive) |
| COc1ccc(C(C)NC(=O)C23CC4CC(CC(C4)C2)C3)cc1 (configuration not stated) | 0.59% (inactive) |
| COc1ccc(C(=O)N2CCCC(C(=O)c3ccccc3OC)C2)cc1OC (configuration not stated) | -0.18% (inactive) |
| COc1ccc(N2c3ccccc3CN(Cc3ccccc3)[C@@H](C)[C@H]2Cc2ccc(-c3ccccc3)cc2)cc1 | -1.66% (inactive) |
| COC(=O)c1cnn2c(C(F)(F)F)cc(-c3ccco3)nc12 | 10.2% (active) |

| SMILES | activation |
| --- | --- |
| Cc1ccc(SCC(=O)c2sc(-c3ccccc3)nc2C)cc1 | 4.57% (inactive) |
| C/C(CC(=O)Nc1ccc(Cl)cc1)=N\NC(=O)C(=O)NCCO | -1.14% (inactive) |
| Cc1nc2c(-c3ccc(F)cc3)c(C)nn2c(C)c1CCC(=O)N1CCN(c2ccccn2)CC1 | 1.67% (inactive) |
| C=CCN1C(=O)C2(OCCCO2)c2cccc(Cl)c21 | 0.94% (inactive) |
| Cc1ccc(NC(=O)CN(C)Cc2ccc(F)cc2)c([N+](=O)[O-])c1 | 2.25% (inactive) |
| O=C1CCN(CCc2ccccc2)CCN1CCOc1ccccc1 | 0.26% (inactive) |
| CCOc1ccc(N=C2NC(=O)S/C2=C\c2ccc(O)cc2)cc1 | 11.2% (active) |
| C=C1C(C(C)C)N(C)C2=NC(c3ccccc3)CC(=O)N12 (configuration not stated) | 11.5% (active) |
| C#CCOCCOCCOCCNc1nc(N2CCOCC2)nc(N2CCN(C(=O)[C@H](Cc3ccc(O)cc3)n3cc(CCO)nn3)CC2)n1 | -0.17% (inactive) |
| COc1ccc(-c2ccc(Nc3ccc(S(=O)(=O)N4CCCC4)cc3)nn2)cc1OC | -5.27% (inactive) |
| O=C(O)Cn1c(Cc2ccccc2)nc2ccccc21 | 20.6% (active) |
| CCOc1cccc(NC(=O)C2CCCN(S(=O)(=O)c3ccc(OC)cc3)C2)c1 (configuration not stated) | -2.33% (inactive) |
| O=C(CN1C(=O)CC(c2ccccc2)S(=O)(=O)c2ccccc21)NC1CCCC1 (configuration not stated) | 4.27% (inactive) |
| CCCNC(=O)c1onc(CSc2ccc(F)cc2)c1C(=O)NC(C)C | -2.47% (inactive) |
| CN(C)c1ccc(NC(=O)CN2C3CCCC2CC(NC(=O)c2ccccc2)C3)cc1 (configuration not stated) | -2.32% (inactive) |
| CC(=O)Nc1ccc(N2C(=O)CC(Sc3nccc(C)n3)C2=O)cc1 (configuration not stated) | -1.45% (inactive) |
| O=C(CCc1nnc(CCCCc2ccccc2)o1)NC(c1cccnc1)C(F)(F)F (configuration not stated) | -0.47% (inactive) |
| Nc1nc(SCC(=O)Nc2ccc(Cl)cc2C(F)(F)F)n[nH]1 | 0.01% (inactive) |
| COc1ccc(-c2oc3ncn(Cc4ccco4)c(=N)c3c2-c2ccc(OC)cc2)cc1 | 11.8% (active) |
| CCC(C)C(=O)Nc1cc([N+](=O)[O-])ccc1Cl (configuration not stated) | 0.38% (inactive) |
| CSCCC(NC(N)=O)C(=O)N(C)CC(=O)Nc1ccc(C)cc1 (configuration not stated) | 22.6% (active) |
| O=C(N/N=C/c1cccnc1)c1cc2ccccc2cc1O | -0.26% (inactive) |
| O=C(N=C1SC2CS(=O)(=O)CC2N1Cc1ccccc1)c1ccccc1 (configuration not stated) | 1.31% (inactive) |
